# Assay results as given in PubChem BioAssay AID1159580 (chemical genetic matrix, 2015).
# Values joined by “and” are separate entries in the source; they are usually repeats but may differ in a detail not shown here. Identical values can stand only once. The whole screen tested about 5,500 compounds, of which about 2,000 (36%) were called active. Another 18% or so got no clear call; they are omitted. The list shows a part of the results. Values without a mark were called inactive. Rule as the data show it: active = normalized growth mostly below about 0.91 (no sharp cut-off); inconclusive = no clear call, values can overlap the other calls; inactive = mostly above about 0.92.
# Experiment: chemical genetic growth profiling, strain panel (AID 1159580);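 also: tested at 20 µM; growth read once vehicle control cultures reached saturation at 30 °C; 1 = growth at the plate median or of vehicle wells; lower values mean less growth of the strain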
# Details: S. cerevisiae deletion strains, growth OD
compound,measurement,setting,value
Cc1cc(O)ccc1Cl,normalized growth,"locus YAL021C, strain ccr4, hits give low values",1.11 [resistant] (active)
same,normalized growth,"locus YAL026C, strain drs2, hits give low values",1.01
same,normalized growth,"locus YAL030W, strain snc1, hits give low values",1.02
same,normalized growth,"locus YBL061C, strain skt5, hits give low values",0.992
same,normalized growth,"locus YBR009C, strain hhf1, hits give low values",0.999
same,normalized growth,"locus YBR021W, strain FUR4, hits give low values",1.02
same,normalized growth,"locus YBR023C, strain chs3, hits give low values",1.01
same,normalized growth,"locus YBR171W, strain sec66, hits give low values",0.997
same,normalized growth,"locus YBR229C, strain ROT2, hits give low values",1
same,normalized growth,"locus YBR231C, strain swc5, hits give low values",0.993
same,normalized growth,"locus YBR279W, strain paf1, hits give low values",1.02
same,normalized growth,"locus YCL011C, strain gbp2, hits give low values",1.01
same,normalized growth,"locus YCL016C, strain dcc1, hits give low values",1.01
same,normalized growth,"locus YCL029C, strain bik1, hits give low values",0.983
same,normalized growth,"locus YCL069W, strain vba3, hits give low values",1.02
same,normalized growth,"locus YCR088W, strain abp1, hits give low values",1.01
same,normalized growth,"locus YDL005C, strain med2, hits give low values",1.02
same,normalized growth,"locus YDL035C, strain GPR1, hits give low values",0.955
same,normalized growth,"locus YDL040C, strain nat1, hits give low values",1
same,normalized growth,"locus YDL074C, strain BRE1, hits give low values",0.987
same,normalized growth,"locus YDL101C, strain DUN1, hits give low values",1.03
same,normalized growth,"locus YDL185W, strain tfp1, hits give low values",0.986
same,normalized growth,"locus YDL192W, strain arf1, hits give low values",1
same,normalized growth,"locus YDR001C, strain nth1, hits give low values",1.01
same,normalized growth,"locus YDR069C, strain doa4, hits give low values",1.03
same,normalized growth,"locus YDR101C, strain arx1, hits give low values",0.992
same,normalized growth,"locus YDR137W, strain rgp1, hits give low values",0.816 (active)
same,normalized growth,"locus YDR159W, strain sac3, hits give low values",0.784 (active)
same,normalized growth,"locus YDR162C, strain NBP2, hits give low values",0.986
same,normalized growth,"locus YDR195W, strain ref2",1.2 [resistant] (active)
same,normalized growth,"locus YDR297W, strain sur2, hits give low values",1.03
same,normalized growth,"locus YDR318W, strain mcm21, hits give low values",0.993
same,normalized growth,"locus YDR334W, strain swr1, hits give low values",1.02
same,normalized growth,"locus YDR335W, strain msn5, hits give low values",1
same,normalized growth,"locus YDR388W, hits give low values",1
same,normalized growth,"locus YDR392W, strain spt3, hits give low values",0.944
same,normalized growth,"locus YDR502C, strain sam2, hits give low values",0.974
same,normalized growth,"locus YEL003W, strain gim4, hits give low values",1.01
same,normalized growth,"locus YEL037C, strain rad23, hits give low values",1.01
same,normalized growth,"locus YEL061C, strain CIN8 (second series), hits give low values",1.01
same,normalized growth,"locus YEL061C, strain CIN8, hits give low values",0.999
same,normalized growth,"locus YER015W, strain faa2, hits give low values",0.993
same,normalized growth,"locus YER016W, strain bim1, hits give low values",0.994
same,normalized growth,"locus YER110C, hits give low values",1.01
same,normalized growth,"locus YER111C, strain swi4, hits give low values",1.01
same,normalized growth,"locus YER155C, strain BEM2 (second series), hits give low values",0.991
same,normalized growth,"locus YER155C, strain BEM2, hits give low values",1
same,normalized growth,"locus YER167W, strain BCK2, hits give low values",0.997
same,normalized growth,"locus YFR010W, strain ubp6, hits give low values",1
same,normalized growth,"locus YGL078C, strain dbp3, hits give low values",0.981
same,normalized growth,"locus YGL086W, strain mad1, hits give low values",0.968
same,normalized growth,"locus YGL167C, strain pmr1, hits give low values",1.02
same,normalized growth,"locus YGL173C, strain kem1, hits give low values",0.948
same,normalized growth,"locus YGL227W, strain vid30, hits give low values",1
same,normalized growth,"locus YGL240W, strain doc1, hits give low values",0.999
same,normalized growth,"locus YGL248W, strain PDE1, hits give low values",1.02
same,normalized growth,"locus YGL253W, strain hxk2, hits give low values",1.01
same,normalized growth,"locus YGR135W, strain pre9, hits give low values",1.02
same,normalized growth,"locus YGR252W, strain gcn5, hits give low values",0.936
same,normalized growth,"locus YHR013C, strain ard1, hits give low values",1.13
same,normalized growth,"locus YHR027C, strain rpn1, hits give low values",0.991
same,normalized growth,"locus YHR030C, strain SLT2, hits give low values",0.999 and 0.932
same,normalized growth,"locus YHR079C, strain IRE1 (second series), hits give low values",1.01
same,normalized growth,"locus YHR079C, strain IRE1, hits give low values",0.954
same,normalized growth,"locus YHR094C, strain hxt1, hits give low values",1.01
same,normalized growth,"locus YHR129C, strain ARP1, hits give low values",1.01
same,normalized growth,"locus YHR142W, strain chs7, hits give low values",0.981
same,normalized growth,"locus YHR200W, strain rpn10, hits give low values",1
same,normalized growth,"locus YIL066C, strain RNR3, hits give low values",1
same,normalized growth,"locus YIL073C, strain SPO22, hits give low values",1.04
same,normalized growth,"locus YIL125W, strain kgd1, hits give low values",1.01
same,normalized growth,"locus YIR030C, strain dcg1, hits give low values",1
same,normalized growth,"locus YJL092W, strain hpr5, hits give low values",0.989
same,normalized growth,"locus YJL095W, strain BCK1 (second series), hits give low values",1.01
same,normalized growth,"locus YJL095W, strain BCK1, hits give low values",1.02 and 0.938
same,normalized growth,"locus YJL115W, strain asf1, hits give low values",1.02
same,normalized growth,"locus YJL129C, strain trk1, hits give low values",1
same,normalized growth,"locus YJL134W, strain LCB3, hits give low values",1.01
same,normalized growth,"locus YJL154C, strain vps35, hits give low values",1.01
same,normalized growth,"locus YJL164C, strain tpk1, hits give low values",1.02
same,normalized growth,"locus YJL166W, strain qcr8, hits give low values",1
same,normalized growth,"locus YJL168C, strain set2, hits give low values",1.01
same,normalized growth,"locus YJL187C, strain SWE1 (second series), hits give low values",1.02
same,normalized growth,"locus YJR043C, strain POL32, hits give low values",0.991
same,normalized growth,"locus YJR066W, strain TOR1, hits give low values",0.942
